# Where two headings read alike, the source gives them in different places.
# What was measured:
# Settings in all cases: n = 1
# PAK6 = system: PAK6
# PAK7 = system: PAK7
# PCTK1 = system: T1, PCTK1
# T1 construct: gene CDK16
# PCTK2 = system: T2, PCTK2
# T2 construct: gene CDK17
# PCTK3 = system: T3, PCTK3
# T3 construct: gene CDK18
# PDGFRA = system: PDGFRA
# PDGFRB = system: PDGFRB
# PDPK1 = system: PDPK1
# PFTAIRE2 = system: PFTAIRE2
# PFTK1 = system: T4, PFTK1
# T4 construct: gene CDK14
# PHKG1 = system: PHKG1
# PHKG2 = system: PHKG2
# PIK3C2B = system: PIK3C2B
# PIK3C2G = system: PIK3C2G
# PIK3CA = system: PIK3CA
# PIK3CB = system: PIK3CB
# PIK3CD = system: PIK3CD
# PIK3CG = system: PIK3CG
# PIK4CB = system: T5, PIK4CB
# T5 construct: gene PI4KB
# PIKFYVE = system: PIKFYVE
# [1] = concentration: 1 μM, replicates: in singlicate
# 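Further: KINOMEscan kinase panel screen.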
smiles,measurement,setting,value
Cc1ccc(NC(=O)Nc2cc(C(C)(C)C)nn2-c2ccccc2)cc1 [GSK1014915],%Inh,PAK6; [1],0%
same,%Inh,PAK7; [1],0%
same,%Inh,PCTK1; [1],6%
same,%Inh,PCTK2; [1],0%
same,%Inh,PCTK3; [1],27%
same,%Inh,PDGFRA; [1],36%
same,%Inh,PDGFRB; [1],98.9%
same,%Inh,PDPK1; [1],0%
same,%Inh,PFTAIRE2; [1],10%
same,%Inh,PFTK1; [1],9%
same,%Inh,PHKG1; [1],4%
same,%Inh,PHKG2; [1],0%
same,%Inh,PIK3C2B; [1],0%
same,%Inh,PIK3C2G; [1],0%
same,%Inh,PIK3CA; [1],0%
same,%Inh,PIK3CB; [1],0%
same,%Inh,PIK3CD; [1],0%
same,%Inh,PIK3CG; [1],0%
same,%Inh,PIK4CB; [1],4%
same,%Inh,PIKFYVE; [1],0%
COc1cc2nccc(Nc3ccc(NC(=O)c4ccc(C)cc4)c(O)c3)c2cc1OC.Cl [GW440132],%Inh,PAK6; [1],0%
same,%Inh,PAK7; [1],0%
same,%Inh,PCTK1; [1],4%
same,%Inh,PCTK2; [1],0%
same,%Inh,PCTK3; [1],19%
same,%Inh,PDGFRA; [1],12%
same,%Inh,PDGFRB; [1],69%
same,%Inh,PDPK1; [1],0%
same,%Inh,PFTAIRE2; [1],26%
same,%Inh,PFTK1; [1],85%
same,%Inh,PHKG1; [1],15%
same,%Inh,PHKG2; [1],0%
same,%Inh,PIK3C2B; [1],100%
same,%Inh,PIK3C2G; [1],0%
same,%Inh,PIK3CA; [1],100%
same,%Inh,PIK3CB; [1],0%
same,%Inh,PIK3CD; [1],0%
same,%Inh,PIK3CG; [1],100%
same,%Inh,PIK4CB; [1],0%
same,%Inh,PIKFYVE; [1],0%
Cc1cccc(-c2cc(Nc3ccncc3)c3ccccc3n2)n1 [GSK223675],%Inh,PAK6; [1],0%
same,%Inh,PAK7; [1],0%
same,%Inh,PCTK1; [1],13%
same,%Inh,PCTK2; [1],7%
same,%Inh,PCTK3; [1],0%
same,%Inh,PDGFRA; [1],2%
same,%Inh,PDGFRB; [1],23%
same,%Inh,PDPK1; [1],0%
same,%Inh,PFTAIRE2; [1],27%
same,%Inh,PFTK1; [1],16%
same,%Inh,PHKG1; [1],0%
same,%Inh,PHKG2; [1],1%
same,%Inh,PIK3C2B; [1],4%
same,%Inh,PIK3C2G; [1],0%
same,%Inh,PIK3CA; [1],7%
same,%Inh,PIK3CB; [1],0%
same,%Inh,PIK3CD; [1],0%
same,%Inh,PIK3CG; [1],7%
same,%Inh,PIK4CB; [1],21%
same,%Inh,PIKFYVE; [1],23%
Cc1ccc(NC(=O)Nc2cccc(C(F)(F)F)c2)cc1 [GSK955403],%Inh,PAK6; 1 µM,36%
same,%Inh,PAK7; 1 µM,1%
same,%Inh,PCTK1; 1 µM,0%
same,%Inh,PCTK2; 1 µM,2%
same,%Inh,PCTK3; 1 µM,0%
same,%Inh,PDGFRA; 1 µM,0%
same,%Inh,PDGFRB; 1 µM,45%
same,%Inh,PDPK1; 1 µM,14%
same,%Inh,PFTAIRE2; 1 µM,1%
same,%Inh,PFTK1; 1 µM,5%
same,%Inh,PHKG1; 1 µM,12%
same,%Inh,PHKG2; 1 µM,15%
same,%Inh,PIK3C2B; 1 µM,1%
same,%Inh,PIK3C2G; 1 µM,36%
same,%Inh,PIK3CA; 1 µM,5%
same,%Inh,PIK3CB; 1 µM,0%
same,%Inh,PIK3CD; 1 µM,0%
same,%Inh,PIK3CG; 1 µM,9%
same,%Inh,PIK4CB; 1 µM,0%
same,%Inh,PIKFYVE; 1 µM,0%
Cn1ccc2ncnc(Oc3cccc(C(=O)Nc4ccccc4)c3)c21,%Inh,PAK6; [1],0%
same,%Inh,PAK7; [1],0%
same,%Inh,PCTK1; [1],0%
same,%Inh,PCTK2; [1],2%
same,%Inh,PCTK3; [1],0%
same,%Inh,PDGFRA; [1],12%
same,%Inh,PDGFRB; [1],39%
same,%Inh,PDPK1; [1],0%
same,%Inh,PFTAIRE2; [1],0%
same,%Inh,PFTK1; [1],7%
same,%Inh,PHKG1; [1],0%
same,%Inh,PHKG2; [1],0%
same,%Inh,PIK3C2B; [1],0%
same,%Inh,PIK3C2G; [1],0%
same,%Inh,PIK3CA; [1],0%
same,%Inh,PIK3CB; [1],15%
same,%Inh,PIK3CD; [1],27%
same,%Inh,PIK3CG; [1],0%
same,%Inh,PIK4CB; [1],2%
same,%Inh,PIKFYVE; [1],10%
COc1ccc(Nc2nccc(NCCNC(=O)Nc3ccccc3F)n2)cc1 [GSK1379901],%Inh,PAK6; [1],0%
same,%Inh,PAK7; [1],0%
same,%Inh,PCTK1; [1],4%
same,%Inh,PCTK2; [1],0%
same,%Inh,PCTK3; [1],0%
same,%Inh,PDGFRA; [1],0%
same,%Inh,PDGFRB; [1],70%
same,%Inh,PDPK1; [1],0%
same,%Inh,PFTAIRE2; [1],3%
same,%Inh,PFTK1; [1],26%
same,%Inh,PHKG1; [1],0%
same,%Inh,PHKG2; [1],0%
same,%Inh,PIK3C2B; [1],0%
same,%Inh,PIK3C2G; [1],0%
same,%Inh,PIK3CA; [1],0%
same,%Inh,PIK3CB; [1],0%
same,%Inh,PIK3CD; [1],0%
same,%Inh,PIK3CG; [1],0%
same,%Inh,PIK4CB; [1],11%
same,%Inh,PIKFYVE; [1],0%
Cc1c(O)cccc1Nc1ccnc2ccc(C(F)(F)F)cc12.Cl [GW466413],%Inh,PAK6; [1],0%
same,%Inh,PAK7; [1],0%
same,%Inh,PCTK1; [1],0%
same,%Inh,PCTK2; [1],0%
same,%Inh,PCTK3; [1],0%
same,%Inh,PDGFRA; [1],0%
same,%Inh,PDGFRB; [1],5%
same,%Inh,PDPK1; [1],0%
same,%Inh,PFTAIRE2; [1],0%
same,%Inh,PFTK1; [1],0%
same,%Inh,PHKG1; [1],3%
same,%Inh,PHKG2; [1],0%
same,%Inh,PIK3C2B; [1],18%
same,%Inh,PIK3C2G; [1],48%
same,%Inh,PIK3CA; [1],0%
same,%Inh,PIK3CB; [1],0%
same,%Inh,PIK3CD; [1],25%
same,%Inh,PIK3CG; [1],0%
same,%Inh,PIK4CB; [1],3%
same,%Inh,PIKFYVE; [1],11%
Cn1ccc2ncnc(Oc3ccc(Nc4nc5ccccc5[nH]4)cc3)c21,%Inh,PAK6; [1],9%
same,%Inh,PAK7; [1],0%
same,%Inh,PCTK1; [1],0%
same,%Inh,PCTK2; [1],0%
same,%Inh,PCTK3; [1],12%
same,%Inh,PDGFRA; [1],8%
same,%Inh,PDGFRB; [1],0%
same,%Inh,PDPK1; [1],19%
same,%Inh,PFTAIRE2; [1],7%
same,%Inh,PFTK1; [1],0%
same,%Inh,PHKG1; [1],0%
same,%Inh,PHKG2; [1],25%
same,%Inh,PIK3C2B; [1],0%
same,%Inh,PIK3C2G; [1],0%
same,%Inh,PIK3CA; [1],0%
same,%Inh,PIK3CB; [1],0%
same,%Inh,PIK3CD; [1],0%
same,%Inh,PIK3CG; [1],0%
same,%Inh,PIK4CB; [1],0%
same,%Inh,PIKFYVE; [1],0%
CS(=O)(=O)c1ccc(-c2nc3n(c2-c2ccncc2)CCC3)cc1 [SKF-105942],%Inh,PAK6; [1],99.2%
same,%Inh,PAK7; [1],0%
same,%Inh,PCTK1; [1],11%
same,%Inh,PCTK2; [1],0%
same,%Inh,PCTK3; [1],0%
same,%Inh,PDGFRA; [1],0%
same,%Inh,PDGFRB; [1],4%
same,%Inh,PDPK1; [1],0%
same,%Inh,PFTAIRE2; [1],12%
same,%Inh,PFTK1; [1],37%
same,%Inh,PHKG1; [1],3%
same,%Inh,PHKG2; [1],0%
same,%Inh,PIK3C2B; [1],0%
same,%Inh,PIK3C2G; [1],0%
same,%Inh,PIK3CA; [1],0%
same,%Inh,PIK3CB; [1],0%
same,%Inh,PIK3CD; [1],0%
same,%Inh,PIK3CG; [1],0%
same,%Inh,PIK4CB; [1],100%
same,%Inh,PIKFYVE; [1],0%
Fc1cccc(COc2nnc(-c3ccc4c(c3)CCO4)o2)c1,%Inh,PAK6; [1],38%
same,%Inh,PAK7; [1],17%
same,%Inh,PCTK1; [1],8%
same,%Inh,PCTK2; [1],6%
same,%Inh,PCTK3; [1],0%
same,%Inh,PDGFRA; [1],28%
same,%Inh,PDGFRB; [1],0%
same,%Inh,PDPK1; [1],0%
same,%Inh,PFTAIRE2; [1],7%
same,%Inh,PFTK1; [1],2%
same,%Inh,PHKG1; [1],0%
same,%Inh,PHKG2; [1],0%
same,%Inh,PIK3C2B; [1],0%
same,%Inh,PIK3C2G; [1],0%
same,%Inh,PIK3CA; [1],0%
same,%Inh,PIK3CB; [1],14%
same,%Inh,PIK3CD; [1],17%
same,%Inh,PIK3CG; [1],7%
same,%Inh,PIK4CB; [1],0%
same,%Inh,PIKFYVE; [1],24%
